# Test results taken from PubChem BioAssay (Tox21).
# Values joined by “and” are separate entries in the source; they are usually repeats but may differ in a detail not shown here. Identical values can stand only once. Records with an inconclusive call do not appear. Entries that show only a call come without a potency. More than one record can exist for a structure, and the calls need not agree. Active and inactive are the calls of the source. Unless noted, the call rests on the fitted dose curve; in most records, active means well fitted curve in the direction sought with a large enough effect in the repeat runs; inconclusive means weak or mixed curves; inactive means no such curve, though single readings can be large; an effect the other way counts as inactive or inconclusive.
# What was measured:
# [1] = qHTS RealTime-Glo MT Cell Viability Assay in HEK293 cells - 0 hour (AID 1224880); further: top concentration of the series differs between compounds; nearly all actives have a fitted effect of over 45% in size
# How it was run: (§1)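 Nonlytic bioluminescent viability monitoring. HEK293 at 600 cells/well with reagent; 5 h settle; compound transfer by pintool; plates held at 37 C and read at set time points.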
# [2] = A CellTox Green Cytotoxicity Assay to monitor cytotoxicity in HEK293 cells - 32 hour (AID 1224881); further: nearly all actives have a fitted effect of over 40% in size; further: potency means the concentration at half of the fitted maximal effect
# How it was run: (§2)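 Cytotoxicity was tracked continuously in HEK293 cells by a DNA-binding dye excluded from viable cells. Compounds were transferred in DMSO 5 h after seeding; fluorescence was recorded at intervals up to 40 h.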
# [3] = A CellTox Green Cytotoxicity Assay to monitor cytotoxicity in HepG2 cells - 0 hour (AID 1224882); further: nearly all actives have a fitted effect of over 35% in size; further: potency means the concentration at half of the fitted maximal effect
# How it was run: (§3)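 Real-time, homogeneous cytotoxicity readout: dead-cell DNA staining by CellTox Green in HepG2 monolayers, fluorescence measured at timed intervals up to 40 h of continuous compound exposure.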
# [4] = A CellTox Green Cytotoxicity Assay to monitor cytotoxicity in HepG2 cells - 32 hour (AID 1224883); further: nearly all actives have a fitted effect of over 50% in size; further: potency means the concentration at half of the fitted maximal effect
# How it was run: as §3
# [5] = A CellTox Green Cytotoxicity Assay to monitor cytotoxicity in HEK293 cells - 8 hour (AID 1224884); further: nearly all actives have a fitted effect of over 35% in size; further: potency means the concentration at half of the fitted maximal effect
# How it was run: as §2
# [6] = qHTS RealTime-Glo MT Cell Viability Assay in HepG2 cells - 16 hour (AID 1224885); further: nearly all actives have a fitted effect of over 50% in size
# How it was run: (§4)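 HepG2 cells were seeded at 600 cells/well together with NanoLuc luciferase and a cell-permeant prosubstrate, preincubated 5 h at 37 C/5% CO2, then pin-dosed with compounds in DMSO. Nonlytic luminescence from viable cells was read at each time point.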
# [7] = qHTS RealTime-Glo MT Cell Viability Assay in HEK293 cells - 24 hour (AID 1224886); further: top concentration of the series differs between compounds; nearly all actives have a fitted effect of over 50% in size
# How it was run: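 HEK293 cells were seeded at 600 cells/well together with NanoLuc luciferase and cell-permeant prosubstrate, preincubated 5 h at 37 C/5% CO2, then given compound in DMSO by pintool. Luminescence from viable-cell prosubstrate reduction was read repeatedly over 40 h.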
# [8] = qHTS RealTime-Glo MT Cell Viability Assay in HEK293 cells - 8 hour (AID 1224887); further: top concentration of the series differs between compounds; nearly all actives have a fitted effect of over 50% in size
# How it was run: as §1
# [9] = A CellTox Green Cytotoxicity Assay to monitor cytotoxicity in HEK293 cells - 16 hour (AID 1224888); further: nearly all actives have a fitted effect of over 35% in size
# How it was run: as §2
# [10] = qHTS RealTime-Glo MT Cell Viability Assay in HepG2 cells - 0 hour (AID 1224889); further: nearly all actives have a fitted effect of over 50% in size
# How it was run: as §4
# [11] = A CellTox Green Cytotoxicity Assay to monitor cytotoxicity in HepG2 cells - 8 hour (AID 1224890); further: nearly all actives have a fitted effect of over 45% in size; further: potency means the concentration at half of the fitted maximal effect
# How it was run: as §3
# [12] = qHTS assay to identify small molecule HDAC inhibitors (AID 1259364); further: nearly all actives have a fitted effect of over 45% in size; further: potency means the concentration at half of the fitted maximal effect
# How it was run: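 Homogeneous cell-based luminescent assay of endogenous class I/II HDAC activity; HCT-116 cells, 2 h compound exposure, 30 min HDAC-Glo development at RT.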
# [13] = qHTS assay to identify small molecule HDAC inhibitors - cell viability counter screen (AID 1259365)
# How it was run: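 Wild-type HCT-116 cells were seeded at 1,500 per well, incubated overnight at 37 C, then exposed to compounds in DMSO for 2hr. Viability was read by CellTiter-Glo luminescence after 30min at room temperature.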
# [14] = qHTS assay to identify small molecule agonists of the sonic hedgehog signaling (Shh) pathway - cell viability counter screen (AID 1259366); further: nearly all actives have a fitted effect of over 50% in size
# How it was run: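 NIH/3T3-derived 3T3 Gli1-Luc cells (stable Gli1-responsive firefly luciferase reporter) were seeded, rested 4 hr at 37 C/5% CO2, then exposed to compounds in DMSO for 24 hr; viability was read by CellTiter-Fluor fluorescence in the same wells.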
# [15] = qHTS assay to identify small molecule antagonists of the sonic hedgehog signaling (Shh) pathway - cell viability counter screen (AID 1259367); further: nearly all actives have a fitted effect of over 55% in size
# How it was run: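 After a 4 hr settling period, 3T3 Gli1-Luc cells were treated with DMSO-dissolved chemicals and conditioned medium, kept 24 hr at 37C in 5% CO2, and assayed for viability by CellTiter-Fluor fluorescence following 1 hr reagent incubation.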
# [16] = qHTS assay to identify small molecule antagonists of the androgen receptor (AR) signaling pathway using the MDA cell line in the presence of 0.5 nM R1881 - cell viability counter screen (AID 1259242); further: nearly all actives have a fitted effect of over 45% in size
# How it was run: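 Cytotoxicity toward MDA-kb2 cells is measured by CellTiter-Fluor live-cell protease fluorescence after 16 hr compound exposure at 37C in the presence of 0.5 nM R1881 stimulator.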
# [17] = biological target: Androgen receptor (Homo sapiens) (UniProt P10275); assay: qHTS assay to identify small molecule antagonists of the androgen receptor (AR) signaling pathway using the MDA cell line in the presence of 0.5 nM R1881 (AID 1259243); further: nearly all actives have a fitted effect of over 50% in size
# How it was run: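 Steps: seed MDA-kb2 cells, incubate 5 hr at 37C; pin-transfer compounds in DMSO; add R1881 to 0.5 nM final; incubate 16 hr; add ONE-Glo, wait 30 min at room temperature; read luminescence.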
# [18] = qHTS assay to identify small molecule antagonists of the estrogen receptor alpha (ER-alpha) signaling pathway using the BG1 cell line in the presence of 0.1 nM 17-beta-estradiol - cell viability counter screen (AID 1259241); further: nearly all actives have a fitted effect of over 40% in size
# How it was run: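 VM7Luc4E2 cells (endogenous ER-alpha, 4×ERE-luciferase), hormone-starved 5 days in charcoal-stripped FBS, were treated with compounds plus 0.1 nM 17beta-estradiol for 22 hr at 37C; viability read in same wells as CellTiter-Fluor live-cell protease fluorescence.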
# [19] = qHTS assay to identify small molecule phospholipidosis (PLD) inducers (AID 1259344; active means well fitted curve in the direction sought with a large enough effect; an effect the other way counts as inactive or inconclusive)
# How it was run: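 HepG2 cells grown on collagen I take up LipidTOX Red while exposed to compound for 24 h; after fixation they are imaged at 20x and pit metrics are extracted.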
# [20] = biological target: Estrogen receptor (Homo sapiens) (UniProt P03372); assay: qHTS assay to identify small molecule antagonists of the estrogen receptor alpha (ER-alpha) signaling pathway using the BG1 cell line in the presence of 0.1 nM 17-beta-estradiol (AID 1259244); further: nearly all actives have a fitted effect of over 50% in size
# How it was run: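 After 5 days in hormone-depleted medium (charcoal-stripped serum, no phenol red), VM7Luc4E2 cells were seeded, incubated 24 h, then co-treated with compound and 0.1 nM (final) estradiol for 22 h before luminescence detection.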
# Sequence of Androgen receptor (Homo sapiens) (P10275 whole entry, looked up): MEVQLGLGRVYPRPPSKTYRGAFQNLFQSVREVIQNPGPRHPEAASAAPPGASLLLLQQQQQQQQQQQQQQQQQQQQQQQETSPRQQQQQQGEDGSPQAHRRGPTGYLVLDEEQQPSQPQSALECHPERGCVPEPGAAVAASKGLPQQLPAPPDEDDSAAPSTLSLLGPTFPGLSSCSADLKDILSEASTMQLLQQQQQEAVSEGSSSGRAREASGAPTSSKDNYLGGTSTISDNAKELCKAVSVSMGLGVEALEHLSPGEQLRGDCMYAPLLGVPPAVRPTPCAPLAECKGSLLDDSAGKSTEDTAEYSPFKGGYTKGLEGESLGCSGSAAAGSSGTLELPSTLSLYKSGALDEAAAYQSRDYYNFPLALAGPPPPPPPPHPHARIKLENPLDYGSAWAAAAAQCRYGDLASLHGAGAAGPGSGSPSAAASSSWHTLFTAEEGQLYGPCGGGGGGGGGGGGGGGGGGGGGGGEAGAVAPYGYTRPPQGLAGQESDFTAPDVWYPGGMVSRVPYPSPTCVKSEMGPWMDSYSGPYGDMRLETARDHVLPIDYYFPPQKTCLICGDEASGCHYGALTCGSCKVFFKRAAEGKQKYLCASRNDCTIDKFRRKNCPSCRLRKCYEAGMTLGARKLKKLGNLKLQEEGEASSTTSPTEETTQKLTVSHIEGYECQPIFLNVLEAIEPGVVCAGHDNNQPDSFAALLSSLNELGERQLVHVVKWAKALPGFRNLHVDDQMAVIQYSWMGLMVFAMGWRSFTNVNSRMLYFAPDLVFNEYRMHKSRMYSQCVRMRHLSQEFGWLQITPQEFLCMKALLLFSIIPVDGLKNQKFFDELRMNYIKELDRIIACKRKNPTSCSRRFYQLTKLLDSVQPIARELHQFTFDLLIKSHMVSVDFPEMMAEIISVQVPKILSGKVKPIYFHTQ
# Sequence of Estrogen receptor (Homo sapiens) (P03372 whole entry, looked up): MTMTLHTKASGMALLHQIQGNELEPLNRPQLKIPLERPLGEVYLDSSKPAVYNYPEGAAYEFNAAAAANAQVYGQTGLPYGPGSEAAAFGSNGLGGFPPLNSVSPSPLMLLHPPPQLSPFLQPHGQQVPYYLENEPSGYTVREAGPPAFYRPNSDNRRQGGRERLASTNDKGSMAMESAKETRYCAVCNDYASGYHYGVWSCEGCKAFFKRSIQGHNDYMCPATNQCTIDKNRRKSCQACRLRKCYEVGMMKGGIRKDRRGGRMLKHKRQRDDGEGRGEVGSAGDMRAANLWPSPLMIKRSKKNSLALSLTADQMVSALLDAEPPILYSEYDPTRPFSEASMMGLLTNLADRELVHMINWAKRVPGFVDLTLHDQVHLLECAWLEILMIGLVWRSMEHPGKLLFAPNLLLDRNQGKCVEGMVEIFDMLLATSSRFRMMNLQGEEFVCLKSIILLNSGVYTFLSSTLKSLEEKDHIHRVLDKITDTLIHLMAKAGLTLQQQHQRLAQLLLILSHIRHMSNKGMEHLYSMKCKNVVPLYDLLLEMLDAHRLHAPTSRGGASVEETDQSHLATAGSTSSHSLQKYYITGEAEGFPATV
SMILES,outcome [1],Potency [2],Potency [3],Potency [4],Potency [5],outcome [6],outcome [7],outcome [8],Potency [9],outcome [10],Potency [11],Potency [12],outcome [13],Potency [14],Potency [15],outcome [16],Potency [17],outcome [18],Potency [19],Potency [20]
CCOC(=O)CC(SP(=O)(OC)OC)C(=O)OCC (stereo not drawn),inactive,inactive,inactive,inactive,inactive,inactive,inactive,inactive,inactive,inactive,inactive,inactive,inactive,inactive,inactive,,,,,
COc1cc(-c2ccc(N)c(OC)c2)ccc1N,inactive,inactive,inactive,inactive,inactive,inactive,inactive,inactive,inactive,inactive,inactive,inactive and 27.3 µM (active),inactive,inactive,inactive,inactive,,,,
CCNc1nc(Cl)nc(NC(C)C)n1,inactive,inactive,inactive,inactive,inactive,inactive,inactive,inactive,inactive,inactive,inactive,inactive,inactive,inactive,inactive,,,,,
N#CN=C(N)N,inactive,inactive,inactive,inactive,inactive,inactive,inactive,inactive,inactive,inactive,inactive,inactive,inactive,inactive,inactive,,,,,
COc1nc(NC(C)C)nc(NC(C)C)n1,inactive,inactive,inactive,inactive,inactive,inactive,inactive,inactive,inactive,inactive,inactive,inactive,inactive,inactive,,inactive,,,,
Cc1ccc(N=C=O)cc1N=C=O,inactive,inactive,inactive,inactive,inactive,inactive,inactive,inactive,inactive,inactive,inactive,inactive,inactive,inactive,inactive,inactive,,,,
CNC(=O)O/N=C(\SC)C(=O)N(C)C,inactive,inactive,inactive,inactive,inactive,inactive,inactive,inactive,inactive,inactive,inactive,inactive,inactive,inactive,inactive,,inactive,,,
Cc1ccc(N)cc1,inactive,inactive,inactive,inactive,inactive,inactive,inactive,inactive,inactive,inactive,inactive,inactive,inactive,inactive,inactive,inactive,,,,
Clc1cnc(Oc2ccc(Oc3ncc(Cl)cc3Cl)cc2)c(Cl)c1,inactive,27.5 µM (active),inactive,inactive,inactive and 34.7 µM (active),inactive,inactive,inactive,,inactive,inactive,inactive,inactive,inactive,inactive,,,,,
O=S(=O)(O)OOS(=O)(=O)O,inactive,inactive,inactive,inactive,inactive,inactive,inactive,inactive,inactive,inactive,inactive,inactive,inactive,inactive,inactive,,,,,
CC(C)c1cccc(C(C)C)c1O,inactive,24.5 µM (active) and 43.6 µM (active) and inactive,inactive and 43.6 µM (active),43.6 µM (active) and inactive,inactive and 43.6 µM (active),inactive,inactive,inactive,,inactive,43.6 µM (active) and inactive,inactive,inactive,inactive,inactive,,inactive,inactive,inactive,
CCOc1ccc(N)cc1,inactive,inactive,inactive,inactive,inactive,inactive,inactive,inactive,inactive,inactive,inactive,inactive,inactive,inactive,inactive,inactive,,,,
CN(C)CCC#N,inactive,inactive,inactive,inactive,inactive,inactive,inactive,inactive,inactive,inactive,inactive,inactive,inactive,inactive,,,,,,inactive
Cl[C@H]1OCCO[C@@H]1Cl,inactive,inactive,inactive,inactive,inactive,inactive,inactive,inactive,inactive,inactive,inactive,inactive,inactive,inactive,inactive,inactive,,,,
N#Cc1cccc(C#N)c1,inactive,inactive,inactive,inactive,inactive,inactive,inactive,inactive,inactive,inactive,inactive,inactive,inactive,inactive,inactive,,,,,
COC(C)(C)CCCC(C)C/C=C/C(C)=C/C(=O)OC(C)C (stereo not drawn),inactive,inactive,inactive,inactive,inactive,inactive,inactive,inactive,inactive,inactive,inactive,inactive,inactive,inactive,inactive,,inactive,,inactive,
ClCCOCCCl,inactive,inactive,inactive,inactive,inactive,inactive,inactive,inactive,inactive,inactive,inactive,inactive,inactive,inactive,inactive,inactive,,,,
COP(=S)(OC)Oc1ccc(SC)c(C)c1,inactive,inactive,inactive,inactive,inactive,inactive,inactive,inactive,inactive,inactive,inactive,inactive,inactive,inactive,,,,,inactive,inactive
C=CC#N,inactive,inactive,inactive,inactive,inactive,inactive,inactive,inactive,inactive,inactive,inactive,inactive,inactive,inactive,,inactive,,,,
C=CC(=O)OCC(CC)CCCC (stereo not drawn),inactive,inactive,inactive,inactive,inactive,inactive,inactive,inactive,inactive,inactive,inactive,inactive,inactive,inactive,inactive,,,,,
OCc1ccco1,inactive,inactive,inactive,inactive,inactive,inactive,inactive,inactive,inactive,inactive,inactive,inactive,inactive,inactive,,,,,,
C/C=C/c1ccc2c(c1)OCO2,inactive,inactive,inactive,inactive,inactive,inactive,inactive,inactive,inactive,inactive,inactive,inactive,inactive,inactive,inactive,inactive,,,,
O=P1(NCCCl)OCCCN1CCCl (stereo not drawn),inactive,inactive,inactive,inactive,inactive,inactive,inactive,inactive,inactive,inactive,inactive,inactive,inactive,inactive,,,,,inactive,
O=[N+]([O-])c1ccc(Cl)cc1,inactive,inactive,inactive,inactive,inactive,inactive,inactive,inactive,inactive,inactive,inactive,inactive,inactive,inactive,,,,,,
CN(C)C(=O)Nc1cccc(C(F)(F)F)c1,inactive,inactive,inactive,inactive,inactive,inactive,inactive,inactive,inactive,inactive,inactive,inactive,inactive,inactive,inactive,,,,,
COS(=O)(=O)OC,inactive,inactive,inactive,inactive,inactive,inactive,inactive,inactive,inactive,inactive,inactive,inactive,inactive,inactive,inactive,inactive,,,,
CNc1cnn(-c2cccc(C(F)(F)F)c2)c(=O)c1Cl,inactive,inactive,inactive,inactive,inactive,inactive,inactive,inactive,inactive,inactive,inactive,inactive and 30.6 µM (active),inactive,inactive,inactive,inactive,,,,
O=C(O)C(Br)Br,inactive,inactive,inactive,inactive,inactive,inactive,inactive,inactive,inactive,inactive,inactive,inactive,inactive,inactive,inactive,inactive,,,,
